# From PubChem BioAssay
# The list is not random: actives were taken first. Their share in the collection is about 5.7%.
# MPTP inh: blocks calcium-induced mitochondrial swelling. isolated mouse mitochondria, Ca2+ swelling absorbance, 30 min. inhibition, % at 10 µM. actives 1.4% (n = 360,000);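 active means inhibition of 50% or more, scaled per plate between neutral and stimulator controls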;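 further: 0% = DMSO wells given calcium and 100% = 1 mM EGTA wells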
# Myeloid diff 2: compounds promoting myeloid differentiation. ER-HoxA9 myeloid progenitors, lysozyme-GFP differentiation, flow cytometry. calls only at 10 µM. actives 1% (n = 360,000). AID 624256;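 active means normalized GFP-positive differentiation at or above the plate's own cutoff, the solvent-only control mean plus 3 SD; inconclusive means no clear call, values can overlap the other calls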;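 further: cells exposed to compound for four days before flow analysis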
# rCAG RNA binder: r(CAG) repeat RNA binding | TO-PRO-1 dye displacement fluorescence | inhibition, % at 3 µM | actives 1.3% (n = 370,000) | AID 651821;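 active means inhibition above the plate cutoff, the mean of all test compounds on that plate plus 3 SD, cut at about 35% in these data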;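 further: 0% = DMSO alone and 100% = 100 µM mitoxantrone as full dye displacement; higher means more dye released from RNA so lower well fluorescence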
# NR3A LBD binder: NR3A (human) ligand-binding domain modulation | NR3A LBD differential scanning fluorimetry, Tm shift; 0% = protein alone, 100% = glycine-bound protein | Tm shift relative to glycine control, % at 25 µM | actives 2.5% (n = 340,000) | AID 1259313;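 active means melting temperature shift of at least 10% of the positive control shift, at one fixed dose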
# FAS TE block: FAS thioesterase (human) inhibition | P49327 | actives 0.67% (n = 360,000) | inhibition, % at 15 µM | recombinant FAS-TE, OMFH fluorogenic substrate, fluorescence endpoint;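 active means compounds whose normalised, plate-corrected inhibition of enzyme fluorescence in the single-dose primary screen is 50% or more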;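 further: 0% = DMSO with enzyme and 100% = substrate without enzyme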
# Numbers without * were called inactive; i = inactive; ? = inconclusive; . = no result shown; + = active, no number.
SMILES,MPTP inh,Myeloid diff 2,rCAG RNA binder,NR3A LBD binder,FAS TE block
Cc1ccc(NC(=O)CC2Nc3ccccc3NC2=O)cc1Cl (stereo not given),3.4,i,30.6,10.0*,9.7
CC1=C(/C=C/C(C)=C/C=C/C(C)=C/C(=O)Nc2ccc(O)cc2)C(C)(C)CCC1,2.2,i,11.9,17.4*,23.1
Cc1cc(C)n2nc(-c3sccc3-n3c(C)ccc3C)cc2n1,-0.9,i,0.1,-8.1,0.4
Cc1[nH]c2ccccc2c1C(=O)C(=O)NC1CC(=O)N(c2ccc(F)cc2)C1 (stereo not given),-1.8,i,0.4,1.0,-0.1
CCOC(=O)C1=NN(C(=O)Nc2ccc(OC)cc2)C2C(=O)N(c3cccc(C(F)(F)F)c3)C(=O)C12 (stereo not given),-4.8,i,54.2*,-4.6,4.2
COc1cc(OC)c(NC(=O)c2ccccc2F)cc1Cl,1.9,i,1.5,-1.1,1.8
CN(Cc1ccccc1)C(=O)c1cccc(NC(=O)Cc2cccc(NC(=O)C3CCN(C(=O)CCc4ccccc4)CC3)c2)c1,.,.,9.3,.,.
COc1ccc(-n2c(SCC(=O)Nc3ccccc3)nnc2-c2ccc(NS(=O)(=O)c3ccc(C)cc3)cc2)cc1,-1.9,i,0.9,-2.5,-1.6
COc1ccc(CN2CCN(c3ccc(F)cc3)CC2)c(OC)c1OC,41.7,i,-9.7,-5.5,4.2
O=C(N/N=C/c1ccc(-c2cccc(C(F)(F)F)c2)o1)c1ccccc1Br,3.2,i,1.7,15.0*,8.0
C/C=C/c1ccc(O)c(OC)c1,-2.0,i,2.1,-1.8,-6.0
COCCNC(=O)c1cc2nc(-c3ccc(F)cc3)cc(C(F)(F)F)n2n1,-2.9,i,-3.2,-1.7,-1.4
CCc1c(C(=O)N/N=C/c2cccs2)nnn1-c1nonc1N,-1.9,i,-1.4,22.2*,-5.0
O=CN/C=C/c1cccc(O)c1,-0.6,.,3.4,14.0*,-8.0
COC(=O)C1=C(C)N(C)C(=NCc2ccc(OC)cc2)NC1c1cccc(Cl)c1 (stereo not given),.,.,7.7,.,.
NS(=O)(=O)c1ccc(Nc2nc(-c3ccc(O)cc3O)cs2)cc1,0.9,.,10.5,15.4*,14.2
Cc1ccc(S(=O)(=O)N2CCN(CC(=O)N/N=C/c3ccco3)CC2)cc1,-0.7,i,4.8,-0.1,-4.0
Oc1ccc(C[C@@H](CN2CCCC2CN2C(=S)NC[C@@H]2Cc2ccccc2)N2C[C@H](Cc3ccccc3)N(CC3CCCCC3)C2=S)cc1 (stereo not given in full),1.4,i,16.7,.,-92.6
Cc1ccc(S(=O)(=O)N2CCC(C(=O)OCCOc3cccc(C)c3)CC2)cc1,2.7,i,-2.6,20.2*,21.6
Oc1ccc(C[C@H]2CN([C@@H](Cc3ccccc3)CN3CCC[C@@H]3CN3C(=S)NC[C@@H]3Cc3ccccc3)C(=S)N2CC2CCCCC2)cc1,0.8,i,11.9,.,-54.3
C/C(=N\NC(=O)c1csc(C)c1C)c1ccc(C)s1,0.3,i,-3.4,14.8*,-5.5
C(=N\Nc1nc(Nc2ccccc2)nc(Nc2ccccc2)n1)/c1cccnc1,1.1,i,12.9,26.7*,8.5
CCOc1ccccc1NC(=S)Nc1ccc(S(N)(=O)=O)cc1,-2.0,i,2.5,0.5,-6.5
COc1ccc(-c2ccc3c(n2)CCCN3Cc2ccccc2C(F)(F)F)cc1,.,.,6.8,.,.
CCn1c(=S)sc2c(=O)n(CC(=O)Nc3ccc(OC)c(Cl)c3)c(C)nc21,1.3,i,7.7,12.2*,33.0
SMILES,MPTP inh,Myeloid diff 2,rCAG RNA binder,NR3A LBD binder,FAS TE block
CC1C(=O)NN=C1C(=O)N/N=C\C(Br)=C\c1ccccc1 (stereo not given),-0.5,+,5.4,8.0,-4.4
CC(=O)Nc1sc2c(c1C(c1ccccc1Cl)N1CCN(CCO)CC1)CCCC2 (stereo not given),-2.8,+,-2.7,-3.1,5.5
O=C(Nc1cccc(Cl)c1)OCc1cnc(Cl)s1,1.9,i,-1.1,-27.5,17.6
CCS(=O)(=O)N1CCN(c2ccc([N+](=O)[O-])c(N3CCOCC3)c2)CC1,-0.7,i,-2.1,15.8*,-3.1
CCCCC(CC)C(=O)Nc1ccccc1C#N (stereo not given),0.8,i,-1.7,4.3,-0.2
CCOC(=O)/C(=C\c1ccc(N2CCC(c3ccccc3)=N2)cc1)C(C)=O,-0.1,i,-0.6,-8.7,-9.6
COC(=O)CC#C[C@H](C)[C@@H](NS(=O)(=O)c1ccc(C)cc1)C1CCCCC1,.,.,6.9,.,.
CC1CN(C(=O)CCC(=O)NCc2ccccc2Cl)c2ccccc2S1 (stereo not given),-1.0,i,1.3,0.7,3.4
O=C(O)c1cccc(N2C(=O)c3ccc4c5c(ccc(c35)C2=O)C(=O)N(c2cccc(C(=O)O)c2)C4=O)c1,-0.9,i,4.0,-0.9,-7.9
CCn1cc(Br)c(C(=O)Nc2ccc(F)c(Cl)c2)n1,1.9,i,2.9,15.2*,10.4
CC(C)[C@@H](C)/C=C/[C@@H](C)[C@H]1CC[C@@H]2[C@]1(C)CCC1[C@]23C=C[C@]2(C[C@@H](O)CC[C@]12C)N(c1ccc(F)cn1)O3 (stereo not given in full),.,.,1.4,.,.
COc1cc(/C=N/Nc2nc3ccccc3[nH]2)ccc1O,-0.1,i,2.0,14.8*,-9.6
CCCn1c(SCC(=O)Nc2ccccc2C(=O)NC2CC2)n[nH]c1=O,-0.4,i,-1.2,-1.0,-3.8
C=CCn1c(NS(=O)(=O)c2ccccc2)c(S(=O)(=O)c2ccc(C)cc2)c2nc3ccccc3nc21,0.7,i,8.4,10.8*,-2.6
CCCNC(=O)C1(C)CCCN(Cc2cccc(Oc3ccccc3)c2)C1 (stereo not given),0.1,i,-2.2,.,6.3
NC(=O)c1ncn([C@@H]2O[C@H](CNCc3cccc(OC4CCCC4)c3)[C@@H](O)[C@H]2O)n1,-0.3,i,1.7,16.8*,-6.8
CN(Cc1ccco1)C(=O)c1cccc2c1C(=O)N(Cc1cccnc1)C2,.,.,2.9,.,.
CC(=O)CC1c2ccccc2C=C(c2ccsc2)N1c1ccc(-c2cccs2)cc1 (stereo not given),2.7,i,15.3,.,19.7
Cc1ccc(C(=O)OCC(=O)Nc2ccccc2)cc1NC(=O)c1ccco1,1.2,i,3.1,-0.1,-2.3
O=C(CN1C(=O)COc2ccccc21)N1CCN(C2CCCCC2)CC1,-1.2,i,-0.6,-0.9,-4.1
CC(C)(C)c1ccc(CNC(=O)c2ccc3c(c2)NC(=O)CO3)cc1,-5.1,+,-0.2,2.6,45.3
C=CCN1[C@@H](Cc2ccccc2)COc2cccc(N3CCCC3)c2S1(=O)=O,.,.,10.1,.,.
COc1ccc(NS(=O)(=O)c2cc(N/C(=N\S(=O)(=O)c3ccccc3)c3ccc(F)cc3)ccc2Cl)cc1,-19.9,+,14.3,-4.8,30.3
CCOC(=O)N1CCN(C(=O)c2ccc(Cn3c(=S)[nH]c4cc5c(cc4c3=O)OCO5)cc2)CC1,3.2,i,5.3,-2.3,6.0
